PubChem BioAssay
Values joined by “and” are separate entries in the source; they are usually repeats but may differ in a detail not shown here. Equal entries are not always repeated. Active and inactive are the calls of the source.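 How the source made its calls, unless noted: active means inhibition at or above 50% relative to wild type and mutant plate controls; inactive means inhibition below 50%.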

How the values were obtained:
[1] = inhibitors of TNFa-induced NFkB p65 translocation, primary screen, imaging, HUVEC, MLSMR starter and 10KST1 sets (AID 438;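 active means inhibition above 20% together with a positive visual image hit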;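 further: compound added about 3h40 before a 20 min TNFalpha stimulation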;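 on inhibition: signal is the nuclear over cytoplasmic p65 intensity ratio per well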); conditions: HUVEC TNFa-induced p65 nuclear translocation; cell count: measured here: nuclei count (cytotoxicity indicator), at 2.08 µM; inhibition: at 2 µM, stronger effect = higher value, 0% TNFa-plus-vehicle, 100% no-TNFa wells
[2] = inhibitors of mutant huntingtin aggregation, primary screen, imaging, exon1htt(103Q)mCFP cells, high-content imaging (AID 483;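 active means visual image review flags a hit and inhibition of aggregation exceeds 20%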;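 further: compound exposure lasted 3 days before fixation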;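 on nuclei count: percent of the per-plate median nuclei count of sample wells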); conditions: exon1htt(103Q)mCFP cell line, aggregate imaging, at 2 µM; inhibition of aggregation: stronger effect = higher value; nuclei count: measured here: cell count, toxicity
[3] = inhibitors of E-selectin induction by TNFa, primary screen, imaging, HUVEC, immunofluorescence, MLSMR starter and 10KST1 sets (AID 487;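 active means visually confirmed hit in the image check and inhibition above 20%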;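 on inhibition: signal is fraction of cell area covered by stained E-selectin grains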;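 on nuclei count: 100% = median nuclei count of all wells on the same plate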); conditions: HUVEC TNFalpha-induced E-selectin immunofluorescence imaging, at 2 µM; inhibition: stronger effect = higher value; nuclei count: measured here: cell number, toxicity
[4] = DUSP6 inhibitors restoring Erk phosphorylation by chemical complementation, primary imaging in DUSP6-transfected HeLa (AID 609;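 active means compounds giving at least 50% inhibition in the cell-based MKP-3 phosphatase rescue imaging test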;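 on inhibition: phospho-Erk level distribution per well compared with pooled transfected vehicle control wells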); conditions: HeLa MKP-3 transfected, phospho-Erk imaging KS statistic, at 10 µM, cells stimulated with TPA for 15 min
[5] = target: Dual specificity protein phosphatase 6 (Homo sapiens) (UniProt Q16828); assay: as above; conditions: HeLa MKP-3 transfected, phospho-Erk imaging KS statistic; at 10 µM; stronger effect = higher value; cells stimulated with TPA for 15 min
Sequence of Dual specificity protein phosphatase 6 (Homo sapiens) (Q16828 whole entry, looked up): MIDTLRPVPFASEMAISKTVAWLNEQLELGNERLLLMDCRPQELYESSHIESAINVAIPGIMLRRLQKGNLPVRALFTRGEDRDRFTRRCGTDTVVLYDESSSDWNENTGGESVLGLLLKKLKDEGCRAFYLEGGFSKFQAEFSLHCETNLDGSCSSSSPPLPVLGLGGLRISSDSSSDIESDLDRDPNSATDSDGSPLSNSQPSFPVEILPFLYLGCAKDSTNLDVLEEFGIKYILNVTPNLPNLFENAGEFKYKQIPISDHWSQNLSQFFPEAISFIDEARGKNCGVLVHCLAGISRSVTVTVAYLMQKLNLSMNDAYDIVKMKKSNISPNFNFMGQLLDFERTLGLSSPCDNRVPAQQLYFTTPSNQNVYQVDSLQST

[6] = target: Voltage-gated potassium channel subunit beta-2 (Rattus norvegicus) (UniProt P62483); assay: KvBeta enzyme negative modulators, primary screen, biochemical, NADPH fluorescence (AID 622;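 active means fluorescence slope higher than the sample average by over 3 SD, cut at about -0.22 in these data, passing the limit was not always enough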;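 further: slope of raw intensity against log time taken from 70 to 1610 s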); conditions: recombinant KvBeta, 4-cyanobenzaldehyde reduction, at 10 µM, stronger effect = higher value
Sequence of Voltage-gated potassium channel subunit beta-2 (Rattus norvegicus) (P62483 whole entry, looked up): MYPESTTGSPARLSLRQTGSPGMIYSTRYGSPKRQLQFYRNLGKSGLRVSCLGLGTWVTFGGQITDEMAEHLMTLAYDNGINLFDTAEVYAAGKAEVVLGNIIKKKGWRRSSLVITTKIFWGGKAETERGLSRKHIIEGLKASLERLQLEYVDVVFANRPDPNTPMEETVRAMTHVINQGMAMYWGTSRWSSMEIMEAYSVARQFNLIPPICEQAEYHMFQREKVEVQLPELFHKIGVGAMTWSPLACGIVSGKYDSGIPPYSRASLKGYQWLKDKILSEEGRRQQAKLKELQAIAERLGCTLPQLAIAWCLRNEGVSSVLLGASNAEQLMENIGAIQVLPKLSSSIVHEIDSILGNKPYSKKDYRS

[7] = target: Voltage-gated potassium channel subunit beta-2 (Rattus norvegicus) (UniProt P62483); assay: KvBeta positive modulators, primary screen, biochemical, NADPH fluorescence (AID 623;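 active means NADPH fluorescence slope more negative than the mean of all samples by about 3 SD, 99.7% confidence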;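 further: fluorescence intensity change per second fitted from 20 to 320 s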); conditions: Recombinant KvBeta, NADPH fluorescence decrease slope, 10 min; at 10 µM; stronger effect = lower value
[8] = target: Alpha-2C adrenergic receptor (Homo sapiens) (UniProt P18825); assay: modulators of alpha2C/GIRK thallium flux, primary screen, cell-based, HEK293 alpha2C/GIRK1/2 (AID 624;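 active means fluorescence slope after compound addition differing from the mean of all screened samples at 99.7% confidence, in either direction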;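 further: slope of fluorescence ratio to pre-addition baseline per second over 15 to 24 s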); conditions: thallium flux BTC fluorescence, at 10 µM, actives lie on both sides
Sequence of Alpha-2C adrenergic receptor (Homo sapiens) (P18825 whole entry, looked up): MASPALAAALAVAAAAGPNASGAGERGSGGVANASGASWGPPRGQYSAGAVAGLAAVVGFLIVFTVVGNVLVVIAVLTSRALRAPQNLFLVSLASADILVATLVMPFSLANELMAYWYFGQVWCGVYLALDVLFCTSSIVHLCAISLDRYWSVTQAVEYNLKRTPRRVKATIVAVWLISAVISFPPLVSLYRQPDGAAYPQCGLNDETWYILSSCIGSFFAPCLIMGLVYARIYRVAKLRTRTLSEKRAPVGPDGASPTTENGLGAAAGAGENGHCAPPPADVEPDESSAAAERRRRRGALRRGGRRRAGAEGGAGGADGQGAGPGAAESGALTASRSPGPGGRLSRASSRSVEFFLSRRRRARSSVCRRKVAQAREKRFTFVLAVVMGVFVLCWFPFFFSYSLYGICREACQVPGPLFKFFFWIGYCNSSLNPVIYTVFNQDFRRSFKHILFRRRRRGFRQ

[9] = inhibitors of larval lipid processing in zebrafish, primary screen, whole organism, PED6 fluorescence, gall bladder and intestine (AID 686;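 active means a full or partial loss of lipid-probe fluorescence in the fish gall bladder, intestine or both, judged by eye; inactive means no fluorescence loss, or compound toxic to the fish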;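 further: larvae 5 to 7 days old with five fish per well; signal comes from phospholipase A2 cleavage of quenched PED6 carried via bile; overnight exposure to compound and PED6 before scoring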); conditions: Zebrafish larvae PED6 lipid processing, fluorescence scoring; screened at 20 µM (by protocol)
[10] = inhibitors of Chlamydomonas gravitaxis, primary screen, whole organism, Chlamydomonas reinhardtii, WT vs cilia-less mutant, absorbance, 96-well (AID 463189); conditions: OD600 absorbance, 2 days, at 10 µM, stronger effect = higher value;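 further: 0% = wild type cc124 cells in DMSO and 100% = ciliumless bld1 mutant cells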
[11] = inhibitors of Sendai virus-induced IRF3 signaling, primary screen, TLR/RLR signaling modifier project, cell-based, Sendai virus stimulus, luciferase, 10K MLSCN set (AID 602276;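 active means inhibition at or above 50% at 10 µM; inactive means inhibition below 50%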;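 further: firefly luciferase from ISG56 promoter only with Renilla not read in this screen; 0% = Sendai virus plus DMSO and 100% = medium plus DMSO without virus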); conditions: HEK293 RL24 IRF3 luciferase reporter, at 10 µM, stronger effect = higher value
[12] = inhibitors of poly I:C-induced TLR3 signaling, primary screen, cell-based, poly I:C stimulus, luciferase, 10K MLSCN set (AID 602277;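 active means inhibition of the reporter signal at or above 50%; inactive means inhibition below 50%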); conditions: HEK293-TLR3 RL24 IRF3 luciferase reporter, at 10 µM, stronger effect = higher value
[13] = measured here: cell density z-score
[14] = measured here: nuclear c-Myc green intensity z-score
[15] = measured here: nuclear pErk red intensity z-score, stronger effect = higher value

Row | SMILES | cell count [1] | inhibition [1] | inhibition of aggregation [2] | nuclei count [2] | inhibition [3] | nuclei count [3] | z-score [4, 13] | z-score [4, 14] | z-score [4, 15] | inhibition [5] | fluorescence slope [6] | NADPH fluorescence slope [7] | slope [8] | outcome [9] | inhibition [10] | inhibition [11] | inhibition [12]
1 | CCCc1c(OCCCCc2nn[nH]n2)ccc(C(C)=O)c1O | 599 | -11.6% (inactive) | -9.3% (inactive) | 95.3% | -37.8% (inactive) | 129% | 0.961 | 0.408 | -0.601 | 9.37% (inactive) | -0.458 (inactive) | -4e-05 (inactive) | 0.00468 (inactive) | inactive | -12.8% (inactive) | 15.4% (inactive) | 34.3% (inactive)
2 | CCCC(=O)O[C@]1(C(=O)COC(C)=O)CC[C@H]2[C@@H]3C[C@H](F)C4=CC(=O)C=C[C@]4(C)[C@@]3(F)[C@@H](O)C[C@@]21C | 642 | -9.3% (inactive) | -34.4% (inactive) | 61.6% | -95.2% (inactive) | 136% | -0.0756 | -0.093 | 0.355 | -0.493% (inactive) | -0.5 (inactive) | -5.5e-05 (inactive) | 0.00445 (inactive) | inactive | 9.17% (inactive) | 15.9% (inactive) | 48.2% (inactive)
3 | Nc1nc(Cl)nc2c1ncn2[C@@H]1O[C@H](CO)[C@@H](O)[C@H]1O | 493 | -14.6% (inactive) | 16.9% (inactive) | 88.7% | -20.3% (inactive) | 117% | 0.919 | 0.297 | -0.425 | 7.39% (inactive) | -0.439 (inactive) | 2.4e-05 (inactive) | 0.00614 (inactive) | inactive | 13% (inactive) | 16.8% (inactive) | 39% (inactive)
4 | COCCCN1C(=O)C(O)=C(C(=O)c2ccco2)C1c1ccc(Br)cc1 (stereo not given) | 417 | -4.6% (inactive) | -13.4% (inactive) | 107% | -25.5% (inactive) | 117% | -1.16 | 0.864 | 0.315 | -4.7% (inactive) | -0.457 (inactive) | 7.2e-06 (inactive) | 0.00512 (inactive) | inactive | 6.25% (inactive) | 23.9% (inactive) | 22.2% (inactive)
5 | COCCc1ccc(OCC(O)CNC(C)C)cc1 (stereo not given) | 534 | 1.4% (inactive) | -4.4% (inactive) | 85.7% | -71.5% (inactive) | 108% | -1.75 | 1.07 | 0.0458 | 8% (inactive) | -0.46 (inactive) | -3.7e-05 (inactive) | 0.00577 (inactive) | inactive | -6.24% (inactive) and 33.7% (inactive) | 15.3% (inactive) | 32.2% (inactive)
6 | C[C@]12CC[C@@H]3c4ccc(OC(=O)c5ccccc5)cc4CC[C@H]3[C@@H]1CC[C@@H]2O | 623 | 1.2% (inactive) | -35.3% (inactive) | 31.5% | -112% (inactive) | 133% | -1.91 | 0.276 | -1.27 | -6.41% (inactive) | -0.467 (inactive) | -8.1e-05 (inactive) | 0.00784 (inactive) | inactive | 5.46% (inactive) | 7.4% (inactive) | 33.1% (inactive)
7 | CSc1ccccc1NC(=O)c1c(Br)cnn1C | 559 | -4.3% (inactive) | 33.5% (active) | 58.2% | 26.1% (inactive) | 130% | -0.962 | -0.8 | 0.479 | -2.47% (inactive) | -0.453 (inactive) | -5.8e-06 (inactive) | 0.00569 (inactive) | inactive | 4.29% (inactive) | 5.4% (inactive) | 4.72% (inactive)
8 | CCOC(=O)C1CCN(c2nc3ccccc3nc2C(C#N)C(=O)OC(C)C)CC1 (stereo not given) | 520 | -11.5% (inactive) | -208% (inactive) | 104% | -90.1% (inactive) | 128% | -0.0557 | 0.253 | -0.0521 | -4.27% (inactive) | -0.341 (inactive) | -2.3e-08 (inactive) | 0.00139 (inactive) | inactive | 9.67% (inactive) | -15.8% (inactive) | -37.7% (inactive)
9 | Cn1ccnc1SCCC#N | 569 | -2.2% (inactive) | -3.9% (inactive) | 110% | -10.9% (inactive) | 116% | -0.727 | 0.913 | -1.8 | 6.04% (inactive) | -0.51 (inactive) | -0.000118 (inactive) | 0.00562 (inactive) | inactive | 3.16% (inactive) | 5.13% (inactive) | 14.1% (inactive)
10 | O=C(O)Cc1ccc(-c2ccccc2)cc1 | 636 | -3% (inactive) | -7.3% (inactive) | 105% | -30.6% (inactive) | 123% | 1.25 | 0.515 | -0.372 | 19% (inactive) | -0.444 (inactive) | -4.7e-05 (inactive) | 0.00497 (inactive) | inactive | -15% (inactive) | 8.68% (inactive) | 34.8% (inactive)
